PubChem BioAssay
Activity calls are given as the source filed them. Unless noted, no rule for the calls is given here.

Assays:
[1] = anti-His antibody binders, primary screen, artefact control for SMM control protein annotation, biochemical, small-molecule microarray, 635 nm fluorescence (AID 1128); conditions: anti-His Alexa647 antibody binding, higher = more signal;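 also: score merges feature fluorescence with signal-to-noise for each printed compound spot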
[2] = test system: Human papillomavirus type 1a E7 protein (residues 1-88); experiment: HPV1a E7 small-molecule binders, primary screen, biochemical, small-molecule microarray, residues 1-88, 635 nm (AID 1129); conditions: small-molecule microarray binding, fluorescence 635 nm; higher = more signal
[3] = target: Focal adhesion kinase 1 (Homo sapiens) (UniProt Q05397); experiment: small-molecule microarray binders of FAK, primary screen, biochemical, 635/667 nm fluorescence, BSA, DTT (AID 1130); conditions: PTK2 binding, 635 nm fluorescence, higher = more signal;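 also: composite of spot emission at 667 nm and signal to noise over triplicate slides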
[4] = test system: Fibrinogen (Alexa647-labelled); experiment: fibrinogen binders on compound microarrays, profiling panel, artefact control for SMM control-protein annotation, biochemical, small-molecule microarray, 635/667 nm fluorescence (AID 1131); conditions: fibrinogen-A647 binding fluorescence, higher = more signal;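 also: z-score merges 667 nm fluorescence with per-spot signal-to-noise over triplicate slides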
[5] = target: Follistatin (Homo sapiens) (UniProt P19883); experiment: follistatin binders on small-molecule microarrays, primary screen, biochemical, small-molecule microarray, 635/667 nm fluorescence (AID 1132); conditions: FST binding, 635 nm fluorescence, higher = more signal
[6] = target: Fibroblast growth factor 2 (Homo sapiens) (UniProt P09038); experiment: FGF2 binders on small-molecule microarrays, primary screen, biochemical, small-molecule microarray, 635/667 nm fluorescence (AID 1133); conditions: small-molecule microarray binding, FGF2, fluorescence 635/667; higher = more signal
[7] = mitochondrial membrane potential change in A549 cells, profiling panel, cell-based, JC-1 fluorescence, basal, 24 h, 100 nL (AID 1138); conditions: higher = more signal;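 also: A549 lung adenocarcinoma cells under basal conditions with no added stimulus; test concentration not given here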
[8] = test system: Lefty1; experiment: Lefty1 binders on small-molecule microarrays, primary screen, biochemical, small-molecule microarray, 635/667 nm fluorescence (AID 1139); conditions: small-molecule microarray binding, fluorescence 635/667; higher = more signal
[9] = test system: wheat germ agglutinin (Triticum aestivum), Alexa647-labelled; experiment: wheat germ agglutinin binders on compound microarrays, profiling panel, artefact control for SMM control-protein annotation, biochemical, small-molecule microarray, 635/667 nm fluorescence (AID 1140); conditions: WGA-A647 binding, 635 nm fluorescence, higher = more signal;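 also: score merges 667 nm feature emission with signal to noise over triplicate slides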
[10] = target: Luciferin 4-monooxygenase (Photinus pyralis) (UniProt P08659); experiment: firefly luciferase enzyme inhibitors, primary screen, biochemical, luminescence, purified enzyme, 2006 set (AID 1141); conditions: SteadyGlo luminescence, 30 min, higher = more signal, called active from +8 up or from −8 down;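 also: cell-free assay with purified firefly luciferase at 100 ng per well in PBS; test concentration not given here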
[11] = test system: Wnt5a (protein binding on small-molecule microarray); experiment: Wnt5a binders on small-molecule microarray, primary screen, biophysical, 635/667 nm fluorescence (AID 1142); conditions: 635 nm fluorescence, higher = more signal;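 also: fluorescence read at 667 nm with signal to noise per printed feature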
[12] = cell viability in Huh7 cells, primary screen, cytotoxicity control for HCV replication inhibitor project, CellTiter-Glo luminescence, basal, 48 h (AID 1143); conditions: Huh7 HCV replicon, higher = more signal, called active from +8 up or from −8 down;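 also: Huh7 hepatoma cells carrying a hepatitis C replication reporter with no stimulus; test concentration not given here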
[13] = P. aeruginosa biofilm formation inhibitors, primary screen, PAO1 strain, BacTiter-Glo luminescence, LB-PBS (AID 1144); conditions: 12 h, higher = more signal
[14] = CREB reporter modulators without forskolin, primary screen, cell-based, PC12, CRE-LacZ reporter, unstimulated (AID 1145); conditions: no forskolin, luminescence, 4.5 h, higher = more signal, called active from +8 up or from −8 down
[15] = CREB reporter modulators under forskolin, primary screen, cell-based, PC12, CRE-LacZ reporter, forskolin-stimulated (AID 1146); conditions: luminescence, 4.5 h, higher = more signal, called active from +8 up or from −8 down;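 also: PC12 cells with 6xCRE LacZ reporter stimulated by forskolin 10 µM; beta-galactosidase reporter signal reflecting CREB driven transcription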
[16] = target: Streptavidin (Streptomyces avidinii) (UniProt P22629); experiment: streptavidin binders on small-molecule microarray, primary screen, artefact control for SMM compound annotation, biophysical, 635/667 nm fluorescence (AID 1147); conditions: streptavidin binding, higher = more signal;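 also: signal reflects streptavidin binding to arrayed compounds as a control protein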
[17] = small-molecule binders of probe aInhba, primary screen, biochemical, small-molecule microarray, 635/667 nm fluorescence (AID 1148); conditions: higher = more signal;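 also: score merges 667nm spot fluorescence with signal-to-noise for antibody binding to printed compounds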
[18] = target: Torsin-1A (Homo sapiens) (UniProt O14656); experiment: torsin A binders from cell lysate, primary screen, small-molecule microarray, wild-type, 635/667 nm (AID 1149); conditions: COS7 hTOR1A-WT lysate, 635 nm fluorescence, higher = more signal
[19] = target: Torsin-1A (Homo sapiens) (UniProt O14656); experiment: small-molecule binders of mutant TOR1A in lysate, primary screen, cell lysate, small-molecule microarray, COS7 lysate, 635/667 nm fluorescence (AID 1150); conditions: COS7 hTOR1A mutant lysate, 635 nm fluorescence, higher = more signal;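 also: score pools 667 nm emission and signal to noise measuring lysate protein binding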
[20] = test system: Sonic hedgehog protein (Shh); experiment: small-molecule binders of Shh protein, primary screen, biochemical, small-molecule microarray, 635/667 nm fluorescence (AID 1151); conditions: small-molecule microarray binding, 635 nm fluorescence; higher = more signal;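 also: Shh protein binding to compounds spotted on small-molecule microarray slides; score combines spot fluorescence intensity with signal-to-noise across triplicate slides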

Sequence of Luciferin 4-monooxygenase (Photinus pyralis) (P08659 whole entry, looked up): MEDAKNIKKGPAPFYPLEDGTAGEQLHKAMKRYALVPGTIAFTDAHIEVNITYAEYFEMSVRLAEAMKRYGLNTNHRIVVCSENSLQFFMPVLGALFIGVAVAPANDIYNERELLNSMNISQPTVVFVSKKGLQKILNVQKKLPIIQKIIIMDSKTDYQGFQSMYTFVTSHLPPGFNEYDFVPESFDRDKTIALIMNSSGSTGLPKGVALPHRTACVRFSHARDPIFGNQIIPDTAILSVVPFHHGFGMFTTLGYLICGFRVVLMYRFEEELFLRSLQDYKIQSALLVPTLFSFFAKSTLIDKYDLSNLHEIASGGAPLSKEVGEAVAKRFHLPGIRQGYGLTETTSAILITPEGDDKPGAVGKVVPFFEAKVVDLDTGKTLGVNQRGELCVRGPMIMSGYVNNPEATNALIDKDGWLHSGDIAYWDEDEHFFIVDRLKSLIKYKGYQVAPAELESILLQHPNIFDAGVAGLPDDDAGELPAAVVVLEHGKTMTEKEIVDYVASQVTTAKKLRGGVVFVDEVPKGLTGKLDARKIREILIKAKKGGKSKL
Sequence of Focal adhesion kinase 1 (Homo sapiens) (Q05397 whole entry, looked up): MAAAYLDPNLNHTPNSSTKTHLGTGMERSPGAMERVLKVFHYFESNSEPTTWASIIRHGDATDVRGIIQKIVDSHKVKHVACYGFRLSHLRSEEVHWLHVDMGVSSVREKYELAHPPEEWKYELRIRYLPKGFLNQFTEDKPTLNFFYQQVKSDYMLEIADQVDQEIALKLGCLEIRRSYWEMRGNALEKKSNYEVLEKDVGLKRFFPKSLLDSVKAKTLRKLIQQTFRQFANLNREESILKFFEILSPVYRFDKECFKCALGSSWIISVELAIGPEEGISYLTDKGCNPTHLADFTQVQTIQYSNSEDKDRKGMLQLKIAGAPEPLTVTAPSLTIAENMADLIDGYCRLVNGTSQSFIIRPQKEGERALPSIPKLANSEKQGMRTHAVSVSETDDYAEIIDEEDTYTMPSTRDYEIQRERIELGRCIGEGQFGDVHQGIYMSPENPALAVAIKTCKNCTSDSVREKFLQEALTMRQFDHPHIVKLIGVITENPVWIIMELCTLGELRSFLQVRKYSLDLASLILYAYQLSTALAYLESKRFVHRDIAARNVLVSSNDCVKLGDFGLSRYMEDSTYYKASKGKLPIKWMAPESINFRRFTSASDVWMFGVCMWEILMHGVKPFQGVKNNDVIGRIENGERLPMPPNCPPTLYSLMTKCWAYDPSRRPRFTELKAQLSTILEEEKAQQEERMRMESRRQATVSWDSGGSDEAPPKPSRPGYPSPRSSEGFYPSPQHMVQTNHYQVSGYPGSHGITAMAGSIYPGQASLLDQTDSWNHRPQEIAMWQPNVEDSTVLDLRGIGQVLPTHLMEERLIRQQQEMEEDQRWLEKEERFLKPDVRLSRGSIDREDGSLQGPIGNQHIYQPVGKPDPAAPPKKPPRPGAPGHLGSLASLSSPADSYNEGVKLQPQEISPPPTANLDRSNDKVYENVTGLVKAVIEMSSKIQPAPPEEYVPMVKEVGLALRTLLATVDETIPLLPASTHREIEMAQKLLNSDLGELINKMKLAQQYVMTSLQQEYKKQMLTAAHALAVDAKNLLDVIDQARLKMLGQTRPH
Sequence of Torsin-1A (Homo sapiens) (O14656 whole entry, looked up): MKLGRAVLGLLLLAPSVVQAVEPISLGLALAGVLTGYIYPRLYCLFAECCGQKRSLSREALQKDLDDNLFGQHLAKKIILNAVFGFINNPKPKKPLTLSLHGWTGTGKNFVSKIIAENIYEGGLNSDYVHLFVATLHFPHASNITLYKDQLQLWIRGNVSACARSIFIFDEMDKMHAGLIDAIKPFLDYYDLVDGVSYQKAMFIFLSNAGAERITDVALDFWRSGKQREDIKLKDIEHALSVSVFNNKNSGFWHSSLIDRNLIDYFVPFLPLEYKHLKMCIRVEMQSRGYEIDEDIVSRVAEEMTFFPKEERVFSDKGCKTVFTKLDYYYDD
Sequence of Fibroblast growth factor 2 (Homo sapiens) (P09038 whole entry, looked up): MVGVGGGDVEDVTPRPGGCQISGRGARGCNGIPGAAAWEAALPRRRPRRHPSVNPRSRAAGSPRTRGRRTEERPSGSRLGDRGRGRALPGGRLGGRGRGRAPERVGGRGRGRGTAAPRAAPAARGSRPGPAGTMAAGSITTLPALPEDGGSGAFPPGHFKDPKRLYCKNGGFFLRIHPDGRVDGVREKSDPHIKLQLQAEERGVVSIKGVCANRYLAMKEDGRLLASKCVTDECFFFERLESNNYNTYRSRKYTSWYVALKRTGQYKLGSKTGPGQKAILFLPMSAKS
Sequence of Streptavidin (Streptomyces avidinii) (P22629 whole entry, looked up): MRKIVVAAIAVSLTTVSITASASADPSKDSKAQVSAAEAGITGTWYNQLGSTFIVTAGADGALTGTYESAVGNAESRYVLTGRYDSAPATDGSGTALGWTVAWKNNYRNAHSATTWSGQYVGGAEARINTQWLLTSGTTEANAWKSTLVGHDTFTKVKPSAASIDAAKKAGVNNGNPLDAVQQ
Sequence of Follistatin (Homo sapiens) (P19883 whole entry, looked up): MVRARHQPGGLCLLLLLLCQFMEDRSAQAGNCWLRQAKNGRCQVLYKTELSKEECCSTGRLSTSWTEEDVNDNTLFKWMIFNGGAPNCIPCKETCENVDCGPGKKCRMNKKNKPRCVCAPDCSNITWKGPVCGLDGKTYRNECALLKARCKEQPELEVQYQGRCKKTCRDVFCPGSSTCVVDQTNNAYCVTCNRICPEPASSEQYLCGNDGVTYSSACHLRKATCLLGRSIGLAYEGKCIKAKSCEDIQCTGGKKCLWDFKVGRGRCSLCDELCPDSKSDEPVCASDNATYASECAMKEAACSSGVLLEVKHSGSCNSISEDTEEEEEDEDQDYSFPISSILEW

Row | SMILES | composite z-score [1] | composite z-score [2] | composite z-score [3] | composite z-score [4] | composite z-score [5] | composite z-score [6] | z-score [7] | composite z-score [8] | composite z-score [9] | z-score [10] | composite z-score [11] | z-score [12] | z-score [13] | z-score [14] | z-score [15] | composite z-score [16] | composite z-score [17] | composite z-score [18] | composite z-score [19] | composite z-score [20]
1 | COC(=O)[C@@]1(Cc2ccc(F)cc2)[C@H]2c3cc(C(=O)N(C)C)n(Cc4ccc(O)c(OC)c4)c3C[C@H]2CN1C(=O)c1ccccc1 | 1.15 | 0.575 | 0.489 | 0.977 | 0.0157 | 0.0287 | -1.18 | -0.0615 | 0.438 | 1.08 (inactive) | 0.128 | -2.65 (inactive) | -1.24 (inactive) | 0.387 (inactive) | 0.0711 (inactive) | 0.575 | -0.108 | 0.198 | 0.484 | -0.556
2 | NCCCCCNC(=O)[C@@H]1C[C@@H]2C(=O)N3CCC[C@H]3C(=O)N2[C@@H]1c1ccc(O)cc1 | 0.509 | 1.18 | 0.139 | 0.788 | 1.17 | 0.428 | 0.375 | 1.08 | 0.955 | -0.444 (inactive) | 0.446 | -0.406 (inactive) | -0.113 (inactive) | 0.143 (inactive) | -0.707 (inactive) | 1.11 | 0.0706 | 0.778 | 1.1 | 0.468
3 | CCOC(=O)C1=C[C@@H](C(C)(C)C)N(S(=O)(=O)c2ccc(C)cc2)[C@H]1c1cccc(Cl)c1 | 1.07 | 1.22 | 2.77 | 0.862 | 0.677 | 0.556 | 2.42 | 1.26 | 1.01 | 1.24 (inactive) | 0.37 | -4.84 (inactive) | 1.52 (inactive) | 0.0798 (inactive) | -0.651 (inactive) | 1.37 | 0.18 | 0.224 | 0.695 | 0.163
4 | Cc1ccccc1C(O)C1C=CC2C(=O)NC(=O)C2N1Nc1ccc(Cl)cc1Cl (stereo not given) | 0.817 | 1.18 | 0.276 | 0.866 | 0.802 | -0.344 | -1.06 | 0.518 | 0.951 | -1.08 (inactive) | -0.0864 | -0.702 (inactive) | -0.274 (inactive) | 1.01 (inactive) | -0.569 (inactive) | 0.878 | 0.319 | -0.192 | 0.244 | -0.232
5 | O=C(O)[C@H]1C[C@H]2C(=O)N[C@@H](Cc3ccccc3)C(=O)N2[C@H]1c1cccc(OCCO)c1 | 1.7 | -0.0006 | -0.167 | 0.472 | 1.43 | 1.44 | 0.706 | 1.33 | 0.568 | -0.832 (inactive) | 0.223 | -0.6 (inactive) | 0.28 (inactive) | 1.23 (inactive) | -0.178 (inactive) | 0.105 | 0.0663 | 1.42 | 1.71 | 1.9
6 | CO[C@H]1O[C@H](CO)[C@@H](OC(=O)c2ccc(Br)cc2)[C@@H]2OC(=O)[C@H](Cc3ccccc3)C/C=C/C[C@@H](Cc3ccccc3)C(=O)O[C@@H]12 | 0.478 | 0.817 | 0.703 | 0.135 | 0.84 | 1.37 | 0.0305 | 0.416 | -0.0716 | 0.659 (inactive) | 0.293 | -3.95 (inactive) | -1.16 (inactive) | -0.0017 (inactive) | -0.175 (inactive) | 0.088 | -0.263 | -0.295 | -0.0307 | 0.984
7 | COc1ccc([Si](C)(C)[C@H]2[C@H](CCO)O[C@@]3(C(=O)N(Cc4ccccc4)c4ccc(N5C(=O)c6ccccc6Oc6ccccc65)cc43)[C@@H]2C)cc1 | 0.814 | 0.885 | -0.21 | -0.0167 | -0.4 | 1.02 | 0.616 | -0.204 | 1.23 | 0.666 (inactive) | 0.147 | -6.59 (inactive) | -0.0823 (inactive) | 0.324 (inactive) | -0.328 (inactive) | -0.069 | -0.128 | -0.218 | 0.102 | 0.534
8 | Cc1cccc([C@H]2C[C@H]3C(I)=C[C@@H]2C(=O)[C@]32CO2)c1 | 0.0509 | -0.479 | -0.446 | -0.775 | 0.573 | 0.437 | 0.33 | -0.118 | -0.412 | -0.303 (inactive) | -0.243 | -0.478 (inactive) | -0.209 (inactive) | 1.76 (inactive) | 1.56 (inactive) | -0.0548 | -0.0762 | -0.404 | -0.481 | 0.0299
9 | COc1cc(NN2C(C(O)C3CCCCC3)C=CC3C(=O)N(c4ccccc4)C(=O)C32)cc(OC)c1OC (stereo not given) | 1.96 | 1.26 | 0.724 | 0.964 | 0.459 | -0.776 | -0.0727 | -0.175 | 1.23 | -0.45 (inactive) | 0.316 | -2.88 (inactive) | -0.408 (inactive) | 0.436 (inactive) | -0.0678 (inactive) | 0.775 | 0.121 | -0.224 | 0.335 | -0.686
10 | CCOC(=O)C[C@H]1[C@H](OC(=O)c2ccccc2-c2ccccc2)[C@@H](NC(=O)c2ccccc2)c2cc(OCCCO)ccc2N1C(=O)c1ccccc1 | -0.356 | 0.558 | 0.59 | 0.847 | 0.378 | 0.673 | 0.629 | 0.292 | 0.0533 | 0.354 (inactive) | 0.309 | -0.208 (inactive) | 0.867 (inactive) | 2.38 (inactive) | 0.908 (inactive) | 0.19 | -0.157 | 0.0802 | 0.261 | 0.259
